# Test results published in PubChem BioAssay (NCATS).
# Where “and” joins values, the source holds several entries; their conditions need not be identical. Equal values may be shown once. Results filed as inconclusive are left out. Entries that show only a call come without a potency. Calls of active or inactive are those of the source. Calls follow the shape of the full dose curve. Square brackets hold non-standard residues; d marks the D form. Peptide text beside a SMILES is read from it. * marks the point of attachment. Sta = CC(C)C[C@H](N)[C@@H](O)CC(=O)O; Isovaleryl = CC(C)CC(=O)*
# How the values were obtained:
# [1] = Cytotoxicity counterscreen for inhibitors of SARS-CoV-2 cell entry (AID 1645845); also: nearly all actives have a fitted effect of over 50% in size
# Procedure, shortened: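 After a 15 min room-temperature ATPLite 1step step, luminescence reflected ATP remaining in HEK293-ACE2 cells exposed to compound for 1 h plus 48 h at 37 C, with percent activity set by cell and no-cell controls.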
# [2] = Primary qHTS to identify inhibitors of SARS-CoV-2 cell entry (AID 1645846); conditions: activity change, negative = inhibition: at 57.1 µM (top of the series) unless noted; also: nearly all actives have a fitted effect of over 45% in size; also: potency is read from the fitted curve at half-maximal effect
# Procedure, shortened: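 Luminescence readout (Bright-Glo luciferase) 48 h after pseudoparticle addition. HEK293-ACE2 cells, 1500/well; compound pre-incubation 1 h; Normalized to spike PP and bald PP.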
Compound,Potency [1],"activity change, negative = inhibition [2]",Potency [2],"activity change, negative = cytotoxicity [1]"
CC(O)Cn1cnc2c1c(=O)n(C)c(=O)n2C (configuration not stated),inactive,0.504%,–,–
CNC(=O)Oc1ccc2c(c1)[C@]1(C)CCN(C)[C@@H]1N2C,inactive,–,inactive,–
CCCCC(=O)O[C@]1(C(=O)CO)[C@@H](C)C[C@H]2[C@@H]3CCC4=CC(=O)C=C[C@]4(C)[C@@]3(F)[C@@H](O)C[C@@]21C,inactive,–,inactive,–
CN1CCN(CCCN2c3ccccc3Sc3ccc(S(=O)(=O)N(C)C)cc32)CC1,inactive,–,25.1 µM (active),–
Cn1c(=O)c2c(ncn2C)n(C)c1=O,inactive,0.143% and -10.1%,–,–
N[C@@H](CSSC[C@H](N)C(=O)O)C(=O)O,–,-10.6% [at 0.702 µM],–,0.929% [at 0.702 µM] (inactive)
CCCNC(C)(C)COC(=O)c1ccccc1,inactive,3.38%,–,–
CC(C)(C)NCC(O)COc1cccc2c1CCC(=O)N2 (configuration not stated),inactive,–,inactive,–
CCC1Nc2cc(Cl)c(S(N)(=O)=O)cc2S(=O)(=O)N1 (configuration not stated),inactive,–,inactive,–
Cc1cc(C)c(/C=C2\C(=O)Nc3ccccc32)[nH]1,inactive,-6.25%,–,–
CCN1C(=O)c2ccccc2C1Nc1ccc(OCCN2CCCCC2)cc1 (configuration not stated),inactive,0.117%,–,–
Cc1[nH]c(=O)c(C#N)cc1-c1ccc2nccn2c1,inactive,–,inactive,–
CC(=O)O[C@H]1C[C@@H]2CC[C@@H]3[C@H](CC[C@@]4(C)[C@H]3C[C@H]([N+]3(C)CCCCC3)[C@@H]4OC(C)=O)[C@@]2(C)C[C@@H]1N1CCCCC1,inactive,-7.24%,–,–
CCn1cc(C(=O)O)c(=O)c2cc(F)c(N3CCNCC3)nc21,inactive,–,inactive,–
O=C(CCCN1CCN(c2ccccn2)CC1)c1ccc(F)cc1,inactive,-24.8%,–,–
C[N+]1(CC2COC(c3ccccc3)(c3ccccc3)O2)CCCCC1 (configuration not stated),inactive,1.26% [at 27.1 µM],–,–
CN1[C@@H]2CC[C@H]1CC(NC(=O)n1c(=O)[nH]c3ccccc31)C2 (some centres not stated),inactive,–,inactive,–
COc1ccc(CN(CCN(C)C)c2ncccn2)cc1,inactive,-19.5%,–,–
CCN(CC)CCNC(C(=O)OCCC(C)C)c1ccccc1 (configuration not stated),inactive,-14.1%,–,–
CCN(CC)C(=O)N1CCN(C)CC1,inactive,-24.4%,–,–
CCC1NC(=O)c2cc(S(N)(=O)=O)c(Cl)cc2N1 (configuration not stated),inactive,-25.9%,–,–
CCCn1cnc2c1c(=O)n(CCCCC(C)=O)c(=O)n2C,inactive,–,inactive,–

Compound,Potency [1],"activity change, negative = inhibition [2]",Potency [2],"activity change, negative = cytotoxicity [1]"
O=C(NC1CCN(CCc2c[nH]c3ccccc23)CC1)c1ccccc1,inactive,-25.8%,–,–
CC(=O)O[C@]1(C(C)=O)CC[C@H]2[C@@H]3C=C(Cl)C4=CC(=O)CC[C@]4(C)[C@H]3CC[C@@]21C,inactive,-27.6%,–,–
C[C@H]1C[C@H]2[C@@H]3CCC4=CC(=O)C=C[C@]4(C)[C@@]3(Cl)[C@@H](O)C[C@]2(C)[C@@]1(O)C(=O)CO,inactive,–,inactive,–
CCCCC[C@H](O)C=C[C@H]1[C@H](O)CC(=O)[C@H]1CC=CCCCC(=O)O,inactive,–,inactive,–
CN(C)[C@@H](CCOc1cccc2ccccc12)c1ccccc1,inactive,–,10 µM (active),–
CC(C(O)c1ccc(O)cc1)N1CCC(Cc2ccccc2)CC1 (configuration not stated),inactive,-24.3%,–,–
CC(=O)[C@@]1(O)CC[C@H]2[C@@H]3C[C@H](C)C4=CC(=O)CC[C@]4(C)[C@H]3CC[C@@]21C,inactive,–,inactive,–
Cc1ncc(COP(=O)(O)O)c(C=O)c1O,inactive,-19%,–,–
CCN[C@@H]1C[C@H](N)[C@@H](OC2OC(CN)=CCC2N)[C@H](O)[C@H]1O[C@H]1OC[C@](C)(O)[C@H](NC)[C@H]1O (some centres not stated),–,42.9% [at 0.702 µM],–,0.776% [at 0.702 µM] (inactive)
CN(C)CCCOC1(Cc2ccccc2)CCCCCC1,inactive,-0.0488%,–,–
CC(C)C(=O)Nc1cccc(C2CN3CCSC3=N2)c1 (configuration not stated),inactive,-6.4%,–,–
CC(=O)Oc1ccc(C(c2ccc(OC(C)=O)cc2)c2ccccn2)cc1,inactive,–,inactive,–
O=[N+]([O-])c1nccn1CO[C@@H](CO)[C@H](O)CO,inactive,–,inactive,–
CCOC(=O)c1cccc(N)c1,inactive,-8.06%,–,–
CC(C)[C@@H]1CC[C@@H](C)CC1=O,inactive,–,inactive,–
C[C@@H]1C[C@H]2[C@@H]3CCC4=CC(=O)C=C[C@]4(C)[C@@]3(F)[C@@H](O)C[C@]2(C)[C@H]1C(=O)CO,inactive,–,inactive,–
NS(=O)(=O)c1cc2c(cc1Cl)NC(CSCc1ccccc1)=NS2(=O)=O,inactive,-3.7%,–,–
COc1ccccc1N1CCN(CC(O)COc2cccc3ccccc23)CC1 (configuration not stated),inactive,-24.9% and -27.1%,–,–
COc1ccc2c(c1)C(=O)N(CCc1ccc(S(=O)(=O)NC(=O)NC3CCCCC3)cc1)C(=O)C2(C)C,inactive,–,inactive,–
C[C@H](O)C(=O)Nc1c(I)c(C(=O)NC(CO)CO)c(I)c(C(=O)NC(CO)CO)c1I,inactive,4.46%,–,–
Cc1cc(O)c(C(C)C)cc1Cl,inactive,–,inactive,–
CCCCN(CCN(CCCC)C(=O)N1CCOCC1)C(=O)N1CCOCC1,inactive,–,inactive,–

Compound,Potency [1],"activity change, negative = inhibition [2]",Potency [2],"activity change, negative = cytotoxicity [1]"
Cc1ccc(Nc2c(F)cccc2Cl)c(CC(=O)O)c1,inactive,–,inactive,–
Cc1ccc(/C=N/n2c(-c3ccccc3)csc2=S)cc1,inactive,-8.63%,–,–
O=C(OCC(O)CO)c1ccccc1Nc1ccnc2c(C(F)(F)F)cccc12 (configuration not stated),inactive,–,inactive,–
O=C(O)CCC(=O)OC[C@@H](NC(=O)C(Cl)Cl)[C@H](O)c1ccc([N+](=O)[O-])cc1,inactive,-2.41%,–,–
O=Cc1ccccc1C=O,inactive,-7.57%,–,–
CSc1ccc(C(=O)c2[nH]c(=O)[nH]c2C)cc1,inactive,–,inactive,–
c1ccc2[nH]c(-c3cscn3)nc2c1,inactive,–,inactive,–
c1ccc(CC2=NCCN2)cc1,inactive,–,inactive,–
CCOC(=O)n1ccn(C)c1=S,inactive,–,inactive,–
CN(Cc1ccc(C(C)(C)C)cc1)Cc1cccc2ccccc12,inactive,2.25%,–,–
CCn1cc(C(=O)O)c(=O)c2cc(F)c(N3CCN(C)CC3)cc21,inactive,–,inactive,–
CC(C)CC(=O)N[C@H](C(=O)N[C@H](C(=O)N[C@@H](CC(C)C)[C@@H](O)CC(=O)N[C@@H](C)C(=O)N[C@@H](CC(C)C)[C@@H](O)CC(=O)O)C(C)C)C(C)C (Isovaleryl-VV[Sta]A[Sta]-OH),inactive,-12.9%,–,–
CC(C)N=C(N)/N=C(\N)Nc1ccc(Cl)cc1,inactive,–,inactive,–
CC(=O)OCC(=O)NCCCOc1cccc(CN2CCCCC2)c1,inactive,–,inactive,–
CC1CC(=O)NN=C1c1ccc(NCC(C)(C)NCC(O)COc2cc(Cl)ccc2C#N)cc1 (configuration not stated),inactive,-23.2%,–,–
O=C(O)CCc1nc(-c2ccccc2)c(-c2ccccc2)o1,inactive,2.68%,–,–
C[N+]1(C)CCC(=C(c2ccccc2)c2ccccc2)CC1,inactive,-5.21%,–,–
Cc1nc(C2CCCCC2)c(-c2ccc(S(N)(=O)=O)c(F)c2)o1,inactive,–,inactive,–
CC(=O)[C@H]1CC[C@H]2[C@@H]3CC=C4C[C@@H](O)CC[C@]4(C)[C@H]3CC[C@]12C,inactive,–,inactive,–
CCC(=O)Oc1ccc2c(c1)CC[C@@H]1[C@@H]2CC[C@@]2(C)[C@H]1C[C@@H](OC(=O)CC)[C@@H]2OC(=O)CC,inactive,–,inactive,–
OC1C(O)C(O)C(O)C(O)C1O (configuration not stated),inactive,-22.4%,–,–
C/C=C/c1ccc(O)c(OC)c1,inactive,-1.3%,–,–
